{"source": "PubChem BioAssay (NCI)", "note": "This is part of a sample that, as a whole, favours compounds with a hit. Of some 83,000 tested, about 20% had one in any assay.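 48-hour exposure, single concentration, 96-well plates; percent growth endpoint where 0 means no net growth. Active: below 10.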 Unmarked numbers belong to inactive results. Calls of active or inactive are those of the source.", "data": [{"system": "A498 renal", "assay": "NCI-60 one-dose screen, 48 h (100 = growth as untreated, 0 = no growth, -100 = all killed)", "settings": "10 µM unless noted", "values": [{"compound": "N#Cc1c(N)n2c(nc1=Nc1ccc([N+](=O)[O-])cc1)sc1cc(Cl)ccc12", "growth": "102%"}, {"compound": "Cc1ccc(Nc2ccc(Nc3ccc(C)cc3S(=O)(=O)O)c3c2C(=O)c2ccccc2C3=O)c(S(=O)(=O)O)c1", "growth": "119%"}, {"compound": "O=C(NC1CCOCC1)c1ccc2c(c1)CN(c1ncc(Cc3cccc(-n4cccn4)c3)s1)CC2", "growth": "46.6%"}, {"compound": "O=S(=O)(Cc1ccccc1)c1nc2ccccc2s1", "growth": "111%"}, {"compound": "COc1cc2c(=O)n(CCCn3ccnc3)c3c4cc5c(cc4ccc3c2cc1OC)OCO5", "growth": "-75.6% (active)"}, {"compound": "CCOC(=O)c1c(C)[nH]c(C(=O)CCC(=O)OC)c1C", "growth": "119%"}]}, {"system": "CCRF-CEM leukemia", "assay": "NCI-60 one-dose screen, 48 h (100 = growth as untreated, 0 = no growth, -100 = all killed)", "settings": "10 µM unless noted", "values": [{"compound": "CCN(CC)CC(=O)Nc1cccc(C(=O)OC(C)C)c1", "growth": "86.6%"}, {"compound": "CCCCOC(=O)c1ccc(NC(=O)C(C)N2CCOCC2)cc1", "note": "(stereo not given)", "growth": "72.4%"}, {"compound": "CN1C[C@@H](c2ccc(Cl)cc2)[C@]2(NC(=S)N(c3ccc(F)c(Cl)c3)C2=O)[C@@]12C(=O)NC1C=CC(Cl)=C[C@H]12", "note": "(stereo not given in full)", "growth": "6.69% (active)"}, {"compound": "OC(CBr)c1ccnc2ccccc12", "note": "(stereo not given)", "growth": "76.8%"}, {"compound": "CCCCNCC(=O)Nc1ccc(C(=O)OCC)cc1", "growth": "79.4%"}, {"compound": "Nc1nc(Nc2ccc(Cl)cc2)nn1S(=O)(=O)c1ccc(-c2ccc(F)cc2)cc1", "growth": "95.1%"}, {"compound": "CCCCCOC(=O)c1cccc(NC(=O)CN(CC)CC)c1", "growth": "78.6%"}, {"compound": "N#Cc1c(N)n2c(nc1=Nc1ccc(Cl)cc1)sc1cc(Cl)ccc12", "growth": "92%"}, {"compound": "CCN(CC)CCOC(=O)Nc1ccccc1Cl", "growth": "75.7%"}, {"compound": "CCN(CC)c1ccc(Nc2ccc(CC(=O)c3ccccc3)cc2)cc1", "growth": "95.9%"}, {"compound": "O[C@H]1CO[C@H]2[C@@H]1OC[C@@H]2Oc1ccc(Nc2nc(Nc3ccc(F)c(Cl)c3)ncc2F)cc1Cl", "growth": "103%"}, {"compound": "CS(=O)(=O)c1ccc(-c2nc3cc(Cl)ccc3n2CC(=O)N/N=C/c2ccc(Cl)cc2)cc1", "growth": "19.9%"}, {"compound": "COc1cc2c(cc1OC)-c1ccc3cc4c(cc3c1N(CCN(C)C)C2)OCO4", "growth": "-1.03% (active)"}, {"compound": "CC[C@]1(O)C[C@H]2CN(CCc3c([nH]c4ccccc34)[C@@](C(=O)OC)(c3cc4c(cc3OC)N(C=O)[C@H]3[C@@](O)(C(=O)OC)[C@H](OC(C)=O)[C@]5(CC)C=CCN6CC[C@]43[C@@H]65)C2)C1", "growth": "5.75% (active)"}, {"compound": "CCN(CC)CCCC(C)NCc1ccccc1", "note": "(stereo not given)", "growth": "120%"}, {"compound": "CCOC(=O)c1ccc(NC(=O)CCCN(CC)CC)cc1", "growth": "106%"}, {"compound": "CCC(C)NCc1ccccc1", "note": "(stereo not given)", "growth": "83.4%"}, {"compound": "CCCNCC(=O)Nc1ccc(C(=O)OC(C)(C)CC)cc1", "growth": "104%"}, {"compound": "O=C(Nc1ccccc1Cl)OCCN1CCOCC1", "growth": "86%"}, {"compound": "O=C1N(c2ccccc2)C(=S)N[C@]12[C@H](c1ccccc1)C1CCCN1[C@]21C(=O)NC2C=CC(Cl)=C[C@H]21", "note": "(stereo not given in full)", "growth": "77.6%"}, {"compound": "CCOC(=O)c1c(C)nc2c(c1N)/C(=C/c1ccc(OC)cc1)C(=O)N2Cc1ccc(F)cc1", "growth": "-5.4% (active)"}, {"compound": "COc1ccc(C2CC(c3cnccn3)=NN2)cc1OC", "note": "(stereo not given)", "growth": "75.2%"}, {"compound": "COc1cc2c(cc1OC)-c1ccc3cc4c(cc3c1N(CCCN(C)C)C2)OCO4", "growth": "20.5%"}, {"compound": "CCCCCOC(=O)c1ccc(NC(=O)CNCC(C)C)cc1", "growth": "74.3%"}, {"compound": "COc1cc(-c2cccc([N+](=O)[O-])c2)c(-c2nc(-c3ccccc3)c(-c3ccccc3)n2C2CC2)cc1OC", "growth": "48.1%"}, {"compound": "N=C(N)c1ccc(-c2ccc(-c3ccc(Cl)cc3Cl)o2)nc1", "growth": "-12.9% (active)"}, {"compound": "COc1cc(C(=O)/C=C/c2c(-c3ccc(F)cc3)nc3ncccn23)cc(OC)c1OC", "growth": "18.9%"}, {"compound": "N#Cc1cnn2c(-c3ccc(Cl)cc3)nc(NC3CC3)nc12", "growth": "95.7%"}, {"compound": "COc1cc(-c2ccc(-c3ccc(C(=N)N)nc3)s2)cc(OC)c1OC", "growth": "10.9%"}, {"compound": "COc1cc2c(cc1OC)-c1ccc3cc4c(cc3c1N(CCCN1CCCCC1)C2)OCO4", "growth": "19.6%"}, {"compound": "COc1cccc(CCC2CCCN(c3cc(C)nc(N)n3)C2)c1", "note": "(stereo not given)", "growth": "25.7%"}, {"compound": "N#Cc1c(N)n2c(nc1=Nc1ccc([N+](=O)[O-])cc1)sc1cc(Cl)ccc12", "growth": "83.6%"}, {"compound": "CCCc1cc(=O)oc2c3c(c4c(c12)OC(C)(C)C=C4)O[C@@H](C)[C@H](C)C3=O", "growth": "70.3%"}, {"compound": "Cc1ccc(Nc2ccc(Nc3ccc(C)cc3S(=O)(=O)O)c3c2C(=O)c2ccccc2C3=O)c(S(=O)(=O)O)c1", "growth": "95.6%"}, {"compound": "O=C(NC1CCOCC1)c1ccc2c(c1)CN(c1ncc(Cc3cccc(-n4cccn4)c3)s1)CC2", "growth": "52.1%"}, {"compound": "O=S(=O)(Cc1ccccc1)c1nc2ccccc2s1", "growth": "15.4%"}, {"compound": "COc1cc2c(=O)n(CCCn3ccnc3)c3c4cc5c(cc4ccc3c2cc1OC)OCO5", "growth": "3.73% (active)"}, {"compound": "CN(C)c1ccc(-c2cc(-c3ccc(Nc4nc(Nc5ccccc5)nc(Nc5ccc(Cl)cc5)n4)cc3)nc(N)n2)cc1", "growth": "5.11% (active)"}, {"compound": "CCOC(=O)c1c(C)[nH]c(C(=O)CCC(=O)OC)c1C", "growth": "92.8%"}]}]}
